# Assay outcomes (PubChem)
# RXFP1 antagonist: qHTS Assay for Antagonists of the Relaxin Receptor RXFP1. Relaxin receptor 1 (Homo sapiens), Q9HBX9. HEK293-RXFP1, relaxin-stimulated cAMP HTRF, 30 min; active compounds read low. activity change, negative = inhibition, % at 57.5 µM. hit rate 0.59% among 350,000;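 active = activity change of -60% or lower, but not beyond a set lower limit; inconclusive = change between -60% and -40%, or beyond the set limit; inactive = change above -40%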; note: % is set by controls: 0 for no effect and ±100 for the full control effect
# Target sequence (Q9HBX9 whole entry, looked up): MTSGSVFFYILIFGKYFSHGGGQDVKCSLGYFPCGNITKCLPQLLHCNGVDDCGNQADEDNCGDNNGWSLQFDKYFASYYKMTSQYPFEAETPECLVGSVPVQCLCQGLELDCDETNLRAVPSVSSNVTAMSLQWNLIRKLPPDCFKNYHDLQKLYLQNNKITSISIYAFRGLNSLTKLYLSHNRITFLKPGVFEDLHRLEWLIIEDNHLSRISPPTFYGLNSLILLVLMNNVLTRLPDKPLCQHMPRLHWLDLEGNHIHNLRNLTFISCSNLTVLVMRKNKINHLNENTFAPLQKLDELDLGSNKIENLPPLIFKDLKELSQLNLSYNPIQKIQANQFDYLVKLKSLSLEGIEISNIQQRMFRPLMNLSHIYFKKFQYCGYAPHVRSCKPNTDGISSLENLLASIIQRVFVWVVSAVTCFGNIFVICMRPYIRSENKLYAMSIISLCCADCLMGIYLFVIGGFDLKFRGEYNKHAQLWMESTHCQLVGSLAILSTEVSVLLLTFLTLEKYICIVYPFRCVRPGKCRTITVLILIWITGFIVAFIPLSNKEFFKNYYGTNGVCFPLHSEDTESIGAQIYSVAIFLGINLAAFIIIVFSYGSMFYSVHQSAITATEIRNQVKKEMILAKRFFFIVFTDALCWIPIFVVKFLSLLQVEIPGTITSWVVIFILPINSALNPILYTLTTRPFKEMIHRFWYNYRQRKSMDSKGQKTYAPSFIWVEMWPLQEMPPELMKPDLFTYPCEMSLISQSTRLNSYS
# IL2 activator: qHTS of IL-2 Activators; hit rate 0.065% among 360,000; IL-2 activation reporter assay, cell-based qHTS; stimulated with anti-CD3/CD4/CD28 beads; in transgenic mouse T cells; activation, % (series mostly up to about 46 µM); in the data active = activation above about 50%; inconclusive = mostly about 30% to 49%; note: 0% is about no effect
#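 Screening format: compound pinned onto unstimulated transgenic mouse T cells, 60 min incubation, then anti-CD3/anti-CD4/anti-CD28 bead stimulation for 18 hours at 37 degrees C, followed by EGFP and DsRed detection.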
# RXFP1 ag: qHTS Assay for Agonists of the Relaxin Receptor RXFP1; Potency, µM (top dose mostly 57.5 µM), for the others: at the highest dose activation, usual class: activators; HEK293T-RXFP1 cAMP TR-FRET, 30 min; response scale: percent of porcine relaxin response, buffer zero; AID 2676, 2010; Relaxin receptor 1 (Homo sapiens), Q9HBX9; hit rate 0.3% among 370,000; note: potency is the fitted concentration of half-maximal effect; % is set by controls: 0 for no effect and ±100 for the full control effect; nearly all actives have a fitted effect of over 60% in size
#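 HEK293 cells stably expressing RXFP1, treated 30 min at 37C with compounds plus PDE4 inhibitor Ro 20174; cAMP measured by HTRF TR-FRET. Normalized to buffer and 29 nM porcine relaxin; EC50 by Hill fit.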
# Giardia kill: Small Molecules that selectively kill Giardia lamblia: qHTS. Giardia lamblia trophozoite viability. activity change, % at 7.66 µM, hits read low. hit rate 0.15% among 340,000. AID 540267, 2011; in the data active = activity change below about -80%; inconclusive = between about -30% and that limit;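 note: parasites exposed to compound for two days anaerobically before the ATP read; % is set by controls: 0 for no effect and ±100 for the full control effect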
#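 ATP-content bioluminescence gauges trophozoite survival. Cells (100/well) receive compound and incubate anaerobically for 48 hrs at 37 deg C; detection reagent follows for 15-30 min at room temperature.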
# NPSR antag: qHTS Assay for Antagonists of the Neuropeptide S Receptor: cAMP Signal Transduction | Q6W5P4 | CHO-NPSR cells, cAMP TR-FRET, antagonist mode | Potency, µM (titrated, usually from 38.3 µM), for inactives: at the top dose activity change, negative = inhibition, actives largely listed as inhibitors | hit rate 1% among 220,000 | AID 1461, 2008; note: potency is the fitted concentration of half-maximal effect; % is set by controls: 0 for no effect and ±100 for the full control effect; nearly all actives have a fitted effect of over 50% in size
# BRCA1 expr up: qHTS Assay to Identify Small Molecule Activators of BRCA1 Expression; MCF7-BRCA1-FFLuc reporter, luminescence, 48 h; response scale: scaled: vehicle 0%, 10 µM genistein 100%; Potency, µM (doses to about 46.1 µM), for the others: at the top dose activation, most hits filed as activators; hit rate 1.1% among 380,000; note: potency is the fitted concentration of half-maximal effect; nearly all actives have a fitted effect of over 80% in size
#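 Luminescence from a BRCA1-driven firefly luciferase in MCF7 cells was read after 48 h compound exposure at 37 C. Data normalized against DMSO and a 10microM genistein activation control, then curve-fitted across the titration.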
# * hit, by the source's call; ? = inconclusive; · = no result shown; ! = not active in a repeat; [ ] = remark or other dose. In the library only some 1.9% were active in any assay of this set; here they are far more common. Unless noted, calls come from the whole dose curve; as a rule, active = well fitted curve in the direction sought with a large enough effect; inconclusive = small, poorly fitted or top-dose-only effect, or another doubt; inactive = no such curve, though single readings can be large; an effect the other way counts as inactive or inconclusive.
SMILES,RXFP1 antagonist,IL2 activator,RXFP1 ag,Giardia kill,NPSR antag,BRCA1 expr up
Cc1[nH]c(=S)c(C#N)c(C)c1Cc1ccccc1,-20,1,11%,-20,1%,-20%
CCOc1ccc(CCNC(=O)CSc2nc3ccccc3nc2Cc2ccc(C)cc2)cc1OCC,2,·,14µM*,·,·,·
Cc1ccc(-c2c(C3C4C=CCCC4(C)C(=O)N3Cc3ccccc3)ccc3ccccc23)cc1 (stereo not given),·,·,·,8,·,·
COc1ccc(-c2nsc(NC(=O)COc3ccc(C)c(C)c3)n2)cc1,-7,·,?,·,·,·
O=C(c1ccc(C(=O)N2CCCc3ccccc32)s1)N1CCCc2ccccc21,4,2,0%,9,-24%[46.1 µM],-30%
O=C(Nc1cc(Br)ccc1O)c1cc(-c2ccc3c(c2)OCO3)on1,-3,1,0%,23,·,1.4µM*
COc1ccc(C2Nc3ccc(NC(C)=O)cc3C(=O)N2Cc2cccc(Cl)c2)cc1COc1ccc(NC(C)=O)cc1 (stereo not given),·,·,·,6,·,0%
COc1ccccc1C1NC(c2ccc3c(c2)OCO3)=CC(c2ccccc2O)N1 (stereo not given),·,·,·,-11,·,16%
CC/C(=N/Nc1cccc(C)c1)c1cnnc(SC)n1,5,190*,3%,-9,-49%,-53%
CC1CCN(C(=O)COC(=O)c2c[nH]c3ccccc23)CC1,-4,-1,1%,-16,·,7.1µM*
Cc1ccc(NC(=O)c2ccccc2)cc1,6,-3,4%,-27,-6%[46.1 µM],3.5µM*
Cc1cc(C)c(OCCCCNCc2ccccc2)c(Cl)c1,-107*,-1,1%,1,2%[46.1 µM],-57%
CO[C@@]1(NC(=O)CSC(F)F)C(=O)N2C(C(=O)O)=C(CSc3nnnn3CCO)CO[C@@H]21,16,·,·,·,·,·
COc1ccc2c3n([n+]([O-])c2c1)CCN=C3c1ccc(C)cc1,·,0,-1%,-90*,·,15%
Cc1nnnn1/C(=C\c1ccccc1)C(=O)OCC(=O)Nc1ccc(Cl)cc1F,-64*,-7,1%,5,·,-59%
CCC(/C=C1\Sc2ccc(OC)cc2N1CC)=C\c1sc2ccc(OC)cc2[n+]1CCCS(=O)(=O)[O-],-6,-4,9%,-15,-34%,-18%
Fc1ccccc1CSc1ccc(-c2ccco2)nn1,-14,-1,5%,-16,-12%,?
COc1ccc(-c2csc(N(C)C(=O)c3cccs3)n2)cc1,-10,1,16%,-3,28%,10µM*
CCN1CCN(C(c2cccs2)C(C)NC(=O)C(=O)N2CCCCC2)CC1 (stereo not given),?,0,1%,-2,·,15%
Cc1ccc(F)c(C2C3C=CCCC3(C)C(=O)N2Cc2ccccc2)c1 (stereo not given),·,·,·,-8,·,·
Cc1ccc2oc(=O)c3cc(C(=O)Nc4ccc(C)c(F)c4)sc3c2c1,·,·,0%,·,·,0%
C#Cc1cccc(NC(=O)c2ccc3c(c2)C(=O)N(Cc2cccnc2)C3=O)c1,-88*,-1,-1%,-15,·,-20%
O=C(CSc1ncccc1C(=O)O)c1cccc(C(F)(F)F)c1,-5,0,0%,-1,-7%,16µM*
CC(=O)C1=C(c2ccc(Cl)c(Cl)c2)N(C(C)=O)n2cnnc2S1,-83*,·,4%,·,·,·
Cc1ccc(C)c(S(=O)(=O)c2nnn3c2nc(Nc2ccc(F)c(Cl)c2)c2sccc23)c1,-19,·,4%,·,·,·
SMILES,RXFP1 antagonist,IL2 activator,RXFP1 ag,Giardia kill,NPSR antag,BRCA1 expr up
COc1ccc(C(C)C)cc1S(=O)(=O)NCCCn1ccnc1,-63*,-1,-1%,10,·,-10%
CCCOc1ccc(CCC(=O)N/N=C/c2ccc([N+](=O)[O-])o2)cc1,6,0,-2%,-88*,31%,-67%
CCN=C1S/C(=C\c2cn(CC)c3ccccc23)C(=O)N1CC,-23,-4,2%,-18,-33%,-6%
O=[N+]([O-])c1cc(Cl)ccc1-c1nc(-c2ccncc2)no1,0,1,-1%,-7,7%,86%
Cn1c(SCc2ccc(C(C)(C)C)cc2)nnc1C1COc2ccccc2O1 (stereo not given),-69*,-1,-1%,-7,46%,-93%
O=C(c1cc(-c2ccccc2)on1)N1CCCCCC1,-9,-6,-1%,-4,·,1.8µM*
N#Cc1cc2c(N)c(C(=O)Nc3ccccc3)sc2nc1N,·,·,3%,·,-11%[46.1 µM],·
O=C(CCCN1C(=O)/C(=C\c2ccccc2)SC1=S)Nc1cccc(C(=O)O)c1,-8,2,2%,-8,·,19%
O=C(Nc1ccc2ncccc2c1)Nc1ccc2ncccc2c1,-3,-2,1%,-12,-8%,?
CCN(CC)C(=S)SCC(=O)c1ccc(Br)cc1,-21,3,1%,44,-40%,13µM*
C[C@@H]1Cc2c(O)c(O)cc(O)c2C(=O)O1,·,1,-1%,-2,16%,9%
CC(C)(C)c1ccc(C(=O)Nc2ccc(C(=O)N3CCOCC3)cc2)cc1,-76*,-3,6%,24,·,-18%
O=[N+]([O-])c1cccc(/C=N/N2CCN(Cc3ccc(Cl)cc3)CC2)c1,-31,1,0%,1,29%,-9%
CCSc1ncc(Cl)c(C(=O)Nc2sc3c(c2C(=O)OC)CCCC3)n1,·,·,·,·,·,-12%
O=C(NCCN1CCOCC1)C1(C(F)(F)F)CC(CCCO)CCCO1 (stereo not given),·,·,·,-9,·,·
CC1(C(=O)N/N=C/c2ccc([N+](=O)[O-])o2)CC1(Br)Br (stereo not given),·,-4,3%,-90*,11%,-86%
Cc1ccc(C)n1-c1ccc(C(=O)NN)cc1,-71*,1,-1%,-10,-7%[46.1 µM],17%
CC1Cc2nc(SCC(=O)Nc3ccc4c(c3)OCO4)n(Cc3ccccc3)c(=O)c2S1 (stereo not given),10,1,1%,-8,-21%[46.1 µM],11µM*
O=C(Nc1nnc(C2CCCCC2)s1)C1CCN(C(=O)c2ccco2)CC1,·,·,·,11,·,5%
Cc1ccc(OCC(=O)N(Cc2ccco2)Cc2ccco2)cc1,-22,·,3%,·,·,·
